# Screening results from PubChem BioAssay.
# Compounds with a hit are over-represented: about 22% of the library has one in this group of screens.
# CYP2C9 act – activators of human CYP2C9; P11712; recombinant CYP2C9, luciferin-H conversion, luminescence; stronger effect = higher value; factor 1 = untreated enzyme, 0 = blocked; activation factor at 5 µM; 96,000 tested, 1.4% active; AID 1024;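 active = activation factor of 2 or more for CYP2C9 at a 5 µM dose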;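 note: 0 = sulfaphenazole-blocked wells and 1 = vehicle-only wells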
# CYP2C19 act – increases human CYP2C19 enzyme activity; P33261; recombinant CYP2C19, luciferin-H EGE luminescence; stronger effect = higher value; 0 = fully inhibited enzyme, 1 = untreated enzyme; activation factor at 5 µM; 96,000 tested, under 10 active; AID 1025;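 active = activation factor of at least 2 at 5 µM in the primary screen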;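 note: 0 = wells with 2.5 mM tranylcypromine and 1 = vehicle-only wells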
# Target sequence (P33261 whole entry, looked up): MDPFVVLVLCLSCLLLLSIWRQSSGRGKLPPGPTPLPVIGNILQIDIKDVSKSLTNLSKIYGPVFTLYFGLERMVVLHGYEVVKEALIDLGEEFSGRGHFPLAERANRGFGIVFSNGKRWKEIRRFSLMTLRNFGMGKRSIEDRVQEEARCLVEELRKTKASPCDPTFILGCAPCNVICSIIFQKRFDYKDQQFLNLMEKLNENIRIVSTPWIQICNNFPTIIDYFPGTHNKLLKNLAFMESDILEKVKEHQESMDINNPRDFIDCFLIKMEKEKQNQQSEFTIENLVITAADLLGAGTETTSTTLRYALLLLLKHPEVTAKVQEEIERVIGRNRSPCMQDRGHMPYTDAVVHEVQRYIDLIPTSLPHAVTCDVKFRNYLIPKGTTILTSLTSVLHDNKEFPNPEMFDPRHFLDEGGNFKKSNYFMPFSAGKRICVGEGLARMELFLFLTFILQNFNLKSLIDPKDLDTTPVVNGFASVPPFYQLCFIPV
# CYP2C9 inhib – inhibitors of human CYP2C9; P11712; CYP2C9 Supersomes, luciferin-H conversion, luminescence; inhibition, % at 5 µM; 96,000 tested, 20% active;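 active = blocking of liver enzyme CYP2C9 beyond about 50% at 5 µM, limit read from the data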
# E-sel TNF inh – TNF alpha driven E-selectin expression inhibition. HUVEC TNFa-induced E-selectin immunofluorescence, high content. inhibition, % at 2 µM. 120,000 tested, 0.71% active;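 active = inhibition above the batch mean plus 3 SD, and confirmed as a hit on visual image review, cut at about 43% in these data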;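 note: 0% = TNF-stimulated DMSO wells and 100% = unstimulated control wells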
# F-actin modifier – alters cytoskeleton assembly in HUVEC cells; inhibition, % at 2 µM; 91,000 tested, 0.18% active; HUVEC TNFa F-actin phalloidin imaging, high content;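 active = inhibition above the batch mean plus 3 SD and confirmed as a hit by visual image inspection, cut at about 30% in these data, passing the limit was not always enough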
# CYP2C19 inh – blocks human cytochrome P450 2C19; CYP2C19 Supersomes, luciferin-H EGE luminescence, 30 min; AID 778; inhibition, % at 5 µM; P33261; 96,000 tested, 21% active;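 active = CYP2C19 inhibition above a set limit at 5 µM in the primary screen, cut at about 50% in these data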;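 note: plate controls were negative control wells for no effect and 2.5 mM tranylcypromine positive control for full effect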
# An asterisk follows results filed as active; nt = not tested or not shown.
SMILES,CYP2C9 act,CYP2C19 act,CYP2C9 inhib,E-sel TNF inh,F-actin modifier,CYP2C19 inh
O=C(NCC(c1cccs1)N1CCOCC1)c1ccccc1NS(=O)(=O)c1ccc(Br)cc1 (configuration not stated),nt,nt,nt,19,nt,nt
CCOc1ccccc1CNC(=O)Cn1c(=O)oc2ccccc21,1.2,0.6,-23,-19,-19,37
CCOc1ccc(C2=Nn3c(nnc3-c3ccco3)SC2)cc1,0.7,0.8,33,-11,-21,21
O=C(NNc1nc(=O)c2cccnc2s1)c1ccccc1O,nt,nt,nt,15,nt,nt
CN(C(=O)CSc1nc(-c2ccccc2)cs1)C1CCS(=O)(=O)C1 (configuration not stated),4*,0.4,-304,-5,2,60*
CCN1CCN(c2nc3c(C)cccn3c(=O)c2/C=C(\C#N)S(=O)(=O)c2ccc(C)cc2)CC1,0.1,0.7,89*,nt,-6,33
CCCCNS(=O)(=O)c1ccc(OC)c(Cl)c1Cl,1.6,0.5,-59,1,-8,52*
COc1ccccc1CNC(=O)c1ccccc1N,0.8,0.5,15,-7,2,53*
CC1CCc2cc(F)ccc2N1C(=O)CCC(=O)O (configuration not stated),1,1,-3,-8,-4,-2
O=C(CCc1ccccc1)Nc1ccc(NC(=O)c2ccco2)nc1,0.7,0.8,25,-9,-4,17
CC12CCC(C(=O)N3CCCCCC3)(OC1=O)C2(C)C (configuration not stated),1,1.1,-4,24,1,-10
COc1ccc(S(=O)(=O)NCCc2csc(C)n2)cc1C,1.2,0.3,-24,12,-4,74*
CC(C)C(=O)NC(c1ccco1)c1c(O)ccc2ccccc12 (configuration not stated),0.3,0.7,66*,21,16,26
Brc1ccc(OCCCN2CCOCC2)cc1,1,0.2,3,-1,-22,78*
COc1ccc(S(=O)(=O)N2CCC(C(=O)Nc3c(F)cccc3F)CC2)cc1,0.9,1,6,-17,nt,-1
CCCC1CCc2c(sc(N)c2C(N)=O)C1 (configuration not stated),0.3,0.3,69*,-10,5,68*
COc1ccc(CCNC(=O)COc2ccc(S(=O)(=O)NC3CCCCC3)cc2Cl)cc1OC,nt,nt,nt,29,nt,nt
CCOC(=O)C1CCCN(S(=O)(=O)c2ccc(OC)cc2)C1 (configuration not stated),2.4*,0,-142,20,10,96*
COc1ccc(CCN(C)CCC(=O)Nc2c(C)cc(C)cc2C)cc1OC,1,1.1,0,-17,8,-8
Cc1ccc2[nH]c(=O)c(CN(CCCO)S(=O)(=O)c3cccc4nsnc34)cc2c1,0.1,0.5,88*,-18,13,46
COCCn1c(C)cc(C(=O)CSc2nc(C)nc3sc4c(c23)CCC4)c1C,nt,nt,nt,6,-15,nt
CCCn1cc(S(=O)(=O)CC(=O)Nc2ccc(OCC)cc2)c2ccccc21,0.7,0.8,30,-21,nt,24
O=C1c2ccccc2C(=O)N1Cc1nc2ccccc2c(=O)n1CCN1CCOCC1,nt,nt,nt,5,-18,nt
COc1cccc(-c2ccc(C#N)c(SCC(=O)NCCc3cccc(Cl)c3)n2)c1,0.4,0.2,64*,8,-9,82*
O=C(NCc1cccs1)Nc1ccc(Cl)cc1,nt,nt,nt,-31,1,nt
SMILES,CYP2C9 act,CYP2C19 act,CYP2C9 inhib,E-sel TNF inh,F-actin modifier,CYP2C19 inh
Cc1nnsc1NC(=O)OCC(C)(C)C,1.2,1,-19,-20,19,2
Clc1ccccc1Cn1nnc2c(Nc3ccccc3)ncnc21,1.2,0.9,-22,-17,nt,8
COc1ccc(CCNC(=S)Nc2cccc(C)c2C)cc1,0.7,0.4,26,-10,1,58*
CC1CCCCN1S(=O)(=O)c1ccc(NC(=O)c2cccs2)cc1 (configuration not stated),0.3,0.4,74*,9,14,56*
Cc1cc(Cl)ccc1OCC(=O)NCc1ccncc1,0.2,0,82*,2,-4,95*
CCCCCCn1c(-c2ccco2)nc2oc3cc(OC)ccc3c(=O)c2c1=O,0.1,0.1,90*,nt,9,93*
COc1ccc(Cl)cc1N1C(=O)C2CCCN2C1c1ccc(F)c(F)c1 (configuration not stated),1.5,0.5,-47,nt,6,45
CCC(Oc1ccccc1)C(=O)Nc1ccc(S(=O)(=O)NCC2CCCO2)cc1 (configuration not stated),0.1,0.6,91*,2,5,38
O=C(c1ccc(C#CC2(O)CCCCC2)cc1)N1CCN(Cc2ccccc2)CC1,0.7,0.8,33,-27,-2,23
COC(=O)c1ccc(N2C(=O)CC(NCc3ccccc3)C2=O)cc1 (configuration not stated),0.8,0.6,17,-4,17,43
Cc1sc2ncnc(Oc3ccc(-n4ccnc4)cc3)c2c1C,0,0,99*,nt,nt,100*
CCOc1cc(C=C(C(=O)OC)C(=O)OC)ccc1OCc1ccc([N+](=O)[O-])cc1,0.6,0.8,39,-4,-25,22
COc1cc(-c2nc3cnccn3c2Nc2c(C)cccc2C)ccc1O,0.5,0,53*,-2,17,99*
CCOC(=O)c1cc(NC(=O)c2cc(C)on2)cc(C(=O)OCC)c1,0.8,0.7,18,4,6,28
CC(C)CN(CC(C)C)C(=O)CC(=O)NC(=O)c1ccc(Cl)cc1,0.8,0.7,25,20,-8,34
CCC(Cc1ccccc1)NC(=O)CN1C(=O)CSc2ncccc21 (configuration not stated),0.8,0.6,23,-11,nt,39
COc1ccc(C)cc1-n1nnnc1SCC(=O)NC(=O)NCc1ccco1,1.1,0.7,-10,17,-13,34
CCn1cc(S(=O)(=O)CC(=O)Nc2ccc3c(c2)OCCO3)c2ccccc21,0.3,0.6,70*,nt,-12,36
COc1ccccc1NC(=O)C(C)NS(=O)(=O)c1ccc(Cl)cc1 (configuration not stated),3.4*,0.3,-237,-42,8,74*
Cc1ccc(NCc2ccccc2O)cc1,0.9,0.3,12,15,24,66*
Cc1ccc(-n2cc(C(C)(C)C)[nH]c2=S)cc1,1.4,0.4,-36,2,18,60*
COC(=O)c1sc(N2C(=O)C(=O)/C(=C(/O)c3ccccc3)C2c2ccco2)nc1C (configuration not stated),nt,nt,nt,9,nt,nt
CSc1ccccc1NC(=O)COC(=O)c1ccccc1O,nt,nt,nt,46,nt,nt
Cc1nc(N2C(=O)C(=O)/C(=C(/O)c3ccccc3)C2c2ccco2)sc1C (configuration not stated),0.4,0.5,61*,7,1,53*
Cc1cnc(C(=O)OCC(=O)N2CCN(C(=O)c3ccco3)CC2)cn1,1,1,-2,nt,-20,1
